Rows were chosen to be rich in hits. Some 11% of all compounds tested hit in one or more screens of this group.
AMA1 RON2 block: inhibitors of Plasmodium falciparum AMA1-RON2 interaction; AID 720542; AlphaScreen AMA1-biotinylated RON2 peptide binding; actives 0.2% (n = 360,000); Potency, µM (doses to about 58.2 µM), most hits filed as inhibitors; note: nearly all actives have a fitted effect of over 45% in size
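AMA1 (3D7) with his tag at 25 nM final met compounds first, then biotinylated RON2 peptide at 25 nM; detection used donor plus acceptor beads, 10 µg/mL apiece, read by AlphaScreen after 30 min at room temperature.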
Pf growth 96h: P. falciparum growth inhibition at 96 hours; P. falciparum luciferase reporter growth, 96 h; AID 504834; Potency, µM (series often up to 28.7 µM), most hits filed as inhibitors; actives 6.9% (n = 320,000)
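Compounds incubated with erythrocytes infected by luciferase-expressing P. falciparum (2% hematocrit, 0.05% parasitemia final) for 96 hours, 37 C in 5% CO2. Growth inhibition scored as decreased luciferase luminescence.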
Pf growth 48h: P. falciparum growth inhibition at 48 hours (one generation); P. falciparum luciferase growth in erythrocytes, 48 h; actives 5.9% (n = 310,000); Potency, µM (top dose mostly 28.7 µM), most hits filed as inhibitors
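In quantitative HTS format, infected erythrocytes bearing luciferase-reporter parasites were treated for a single generation at 37 C. Luminescence after adding detection reagent served as the growth measure.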
HCV inhibitor: HCV inhibition; AID 651820; Potency, µM (top dose mostly 41.8 µM), actives largely listed as inhibitors; actives 3.4% (n = 340,000); Huh7.5.1 HCVcc-Cre infection, luciferase reporter, 44 h
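1,000 cells/well; 4 h culture; + compound; + HCVcc-Cre (~0.5 moi); 44 h; luciferase substrate, RT 15 min; read 15 sec.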
Each line names hits and unclear results; the compound was inactive in the other large screens. Calls come from the whole dose curve; as a rule, active = well fitted curve in the direction sought with a large enough effect; inconclusive = small, poorly fitted or top-dose-only effect, or another doubt; inactive = no such curve, though single readings can be large; an effect the other way counts as inactive or inconclusive.

CCn1c(=O)cc(OCC(=O)NCCCN2CC(C)CC(C)C2)c2ccccc21 (stereo not given)	none
CSc1ccccc1OCc1cc(C(=O)NCc2cccc(C)n2)no1	Pf growth 96h 4.1µM, HCV inhibitor inconclusive
O=C(N=Nc1c(O)n(Cc2ccccc2)c2ccccc12)c1cc2ccccc2cc1O	Pf growth 48h inconclusive, HCV inhibitor inconclusive
CC(C)n1cnc2c(NCc3ccccc3)cc(Cc3ccc(F)cc3)cc21	AMA1 RON2 block inconclusive, Pf growth 96h 6.57µM, Pf growth 48h 10.4µM, HCV inhibitor inconclusive
BrC(/C=N/Nc1nc(N2CCOCC2)nc(N2CCOCC2)n1)=C/c1ccccc1	Pf growth 48h 12µM
O=C1CCCCC1C(=O)c1cn(-c2ccc(Cl)c(Cl)c2)nn1 (stereo not given)	Pf growth 96h inconclusive
O=[N+]([O-])c1ccn(-c2nc(-c3cccs3)cc(C(F)(F)F)n2)n1	Pf growth 96h inconclusive, HCV inhibitor inconclusive
COc1cc(OC)cc(-c2nn[nH]n2)c1	none
CCOc1cc(-c2cc(-c3ccc(N)cc3)nc(N)c2C#N)ccc1O	Pf growth 48h 11.7µM, HCV inhibitor inconclusive
O=C1c2ccccc2-c2onc3ccc(NCCCn4ccnc4)c1c23	AMA1 RON2 block 24µM, Pf growth 96h 13µM, HCV inhibitor 13µM (no result: Pf growth 48h)
CC(=O)C12CCCCC1CC1C3CC(C)C4(O)CC(=O)CCC4(C)C3CCC12C (stereo not given)	Pf growth 96h 9.28µM
CC1=Nc2ccccc2/C1=C/c1c(O)[nH]c(=O)[nH]c1=O	Pf growth 96h 2.1µM
COc1ccc([N+](=O)[O-])cc1NC(=O)c1ccc(CN(c2ccccc2)S(C)(=O)=O)cc1	Pf growth 48h inconclusive, HCV inhibitor inconclusive
O=C(N/N=C/c1ccc([N+](=O)[O-])s1)c1ccccc1	Pf growth 48h inconclusive, HCV inhibitor inconclusive
Cc1cc(Nc2ccc([N+](=O)[O-])cc2)nc2ccccc12	Pf growth 48h inconclusive, HCV inhibitor inconclusive
Cc1ccc(NC(=O)CSc2nc3ccccc3c(=O)n2CCCN2CCCCC2)cc1C	Pf growth 48h 12µM, HCV inhibitor 14µM
C=C1CC2C3C=C(C)C4=CC(=O)CCC4(C)C3CCC2(C)[C@@]1(OC(C)=O)C(C)=O (stereo not given in full)	Pf growth 96h 11µM, Pf growth 48h inconclusive (no result: AMA1 RON2 block, HCV inhibitor)
CC(=O)Nc1ccc(Cc2ccc3[nH]c(=O)cc(C)c3c2)cc1	none (no result: AMA1 RON2 block, HCV inhibitor)
CN(C)CC/C=C1\c2ccccc2Sc2ccc(Cl)cc21	Pf growth 96h 13.5µM, Pf growth 48h 15.1µM, HCV inhibitor inconclusive
CCC(C)(C)n1nnnc1CN(Cc1cccs1)Cc1cc2cc(OC)ccc2[nH]c1=O	Pf growth 48h 13.1µM (no result: Pf growth 96h)
CCN(c1ccccc1)S(=O)(=O)c1cc(C(=O)Nc2ccc(F)c(F)c2)ccc1F	Pf growth 48h inconclusive, HCV inhibitor 4.47µM
CCC(C)(C)C1CCc2[nH]nc(C(=O)NCc3ccccn3)c2C1 (stereo not given)	Pf growth 96h 9.3µM, Pf growth 48h 15µM
COc1ccc(CCN2CCCC(CN(C)Cc3cc(Cl)c(O)c(OC)c3)C2)cc1 (stereo not given)	Pf growth 48h 2.3µM, HCV inhibitor inconclusive
Oc1ccc(N=Nc2ccccc2C(F)(F)F)c2cccnc12	Pf growth 96h 0.93µM, Pf growth 48h 1.5µM, HCV inhibitor 3.2µM
Cc1cccc(S(=O)(=O)NC(=O)C2(C)CCN2C(=O)Cc2ccc(C(C)(C)C)cc2)c1 (stereo not given)	none (no result: Pf growth 96h, Pf growth 48h, HCV inhibitor)
O=C(NCC(=O)N(CCc1ccccc1)C(C(=O)NC1CCCCC1)c1ccncc1)c1ccco1 (stereo not given)	Pf growth 48h inconclusive
Cn1ncc(Cl)c1C(=O)NC1CCCC1	none
Cc1noc(C)c1-c1ccc2ncnc(NCc3cccc(-c4ccccc4)c3)c2c1	Pf growth 96h 3.7µM, Pf growth 48h inconclusive (no result: AMA1 RON2 block, HCV inhibitor)
c1csc(-c2nc(NCC3CCCO3)c3ccccc3n2)c1 (stereo not given)	Pf growth 96h inconclusive, HCV inhibitor inconclusive
COC1OC(CO)C(OC2OC(C(=O)O)C(OC3OC(COS(=O)(=O)O)C(OC4OC(C(=O)O)C(OC5OC(CO)C(OC6OC(C(=O)O)C(OC7OC(COS(=O)(=O)O)C(OC8OC(C(=O)O)=C[C@H](O)C8OS(=O)(=O)O)C(O)C7NC(C)=O)[C@@H](O)C6O)C(O)C5NC(C)=O)[C@@H](O)C4O)C(O)C3NC(C)=O)[C@@H](O)C2O)C(O)C1NC(C)=O (stereo not given in full)	Pf growth 96h 7.57µM, Pf growth 48h 12µM (no result: AMA1 RON2 block, HCV inhibitor)
Cc1cc(-c2ccc(C(C)C)c(S(=O)(=O)N3CCC(C)CC3)c2)on1	Pf growth 96h inconclusive, Pf growth 48h 12µM
COc1ccc(CNC(=O)C(=O)NCC2CCCO2)cc1 (stereo not given)	none
CNC(=O)c1nc(C)n(-c2ccc(Cl)cc2Cl)n1	Pf growth 96h inconclusive
CC(C)(C)c1cc(CCC(=O)NCc2ccccn2)cc(C(C)(C)C)c1O	Pf growth 96h 12µM, Pf growth 48h inconclusive (no result: HCV inhibitor)
COc1ccccc1NC(=O)C(=O)N/N=C/c1ccc([N+](=O)[O-])s1	Pf growth 96h 1.7µM, Pf growth 48h 2.6µM
CCOc1ccccc1C(=O)NC(C)c1ccc(-n2ccnc2)cc1 (stereo not given)	Pf growth 96h 8.3µM, Pf growth 48h inconclusive, HCV inhibitor inconclusive
Cc1ccc(OCCNC(=O)Cc2ccc(S(=O)(=O)N3CCOCC3)s2)cc1	Pf growth 48h inconclusive
Cc1ccccc1CN1CCN(C(=O)c2cccc3ccccc23)CC1	AMA1 RON2 block 25.1µM, Pf growth 48h 11.7µM
CC(C)c1ccc([N+](=O)[O-])cc1S(=O)(=O)N1CCN(C)CC1	Pf growth 48h inconclusive
Cc1ccccc1NC(=O)c1ccc(CN2CCc3ccccc3C2)cc1	HCV inhibitor inconclusive
CCCCNc1c(-c2ccc(SC(C)CC)cc2)nc2ccccn12 (stereo not given)	HCV inhibitor 22.4µM
Fc1cccc(CSc2nc3ncccc3[nH]2)c1	Pf growth 96h 12µM, Pf growth 48h inconclusive
Cc1cccc(C)c1NC(=O)Cn1c(=O)n(CCCC(=O)NC2CCN(Cc3ccccc3)CC2)c(=O)c2ccccc21	HCV inhibitor inconclusive
Cc1c(CCOC(=O)c2ccc(Cl)cc2Cl)sc[n+]1CC(=O)c1ccccc1	HCV inhibitor 12.6µM (no result: Pf growth 96h, Pf growth 48h)
CCCN(CCC)c1nc(-c2ccccn2)nc2ccccc12	Pf growth 96h 0.33µM, Pf growth 48h 0.83µM, HCV inhibitor inconclusive
CN(CC(=O)Nc1cccc(F)c1)C(=O)c1ccc(-c2ccc(Cl)cc2)o1	Pf growth 96h 1.7µM, Pf growth 48h 1.9µM, HCV inhibitor inconclusive
CC1=C(/C=C/C(C)=C/C=C/C(C)=C/C(=O)Nc2ccc(O)cc2)C(C)(C)CCC1	Pf growth 96h inconclusive, Pf growth 48h 11.7µM, HCV inhibitor 6.31µM
CC1CCN(c2ccc3nnc(CCC(=O)N4CCN(c5ccc(F)cc5)CC4)n3n2)CC1	Pf growth 48h 5.2µM, HCV inhibitor inconclusive
C/C(CC(=O)Nc1ccc(Cl)cc1C(F)(F)F)=N\NC(=O)c1ccccn1	none
Oc1ccc(Br)cc1/C=N/NC(=S)NCCc1ccccc1	Pf growth 96h 2.3µM, Pf growth 48h 4.7µM, HCV inhibitor 10µM
C=CCn1c(O)c(N=NC(=S)Nc2ccc(OC)c(Cl)c2)c2ccccc21	Pf growth 48h 3.7µM, HCV inhibitor inconclusive
O=C(C(=O)N1CCN(Cc2ccc3c(c2)OCO3)CC1)c1c[nH]c2ccccc12	Pf growth 96h inconclusive, Pf growth 48h inconclusive
COC(=O)Nc1sc2c(c1C(=O)NCc1ccco1)CCCC2	Pf growth 96h inconclusive, HCV inhibitor inconclusive
C[C@@H]1CN([C@H](C)CO)C(=O)CCCn2nncc2CO[C@H]1CN(C)CC1CC1	none (no result: Pf growth 96h, Pf growth 48h, HCV inhibitor)
O=C(CCc1ccccc1)N/N=C/c1cc(Br)ccc1O	Pf growth 96h 6.6µM, Pf growth 48h 4.1µM, HCV inhibitor 11µM
Cc1ccc(-c2cnc3n2CCCCC3)cc1	Pf growth 96h inconclusive, HCV inhibitor inconclusive
Cn1c(/C=C/c2ccc([N+](=O)[O-])o2)nc2ccccc2c1=O	Pf growth 96h inconclusive, Pf growth 48h inconclusive, HCV inhibitor 2µM
